# Measured values: PubChem BioAssay (NCI)
# Compounds without any hit were thinned out: in the full panel of roughly 83,000, 20% have a hit.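 Treatment: one concentration, 48 hours, 96-well format. Scoring: percent growth, with anything below 10 considered active.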 Unmarked numbers belong to inactive results. Active and inactive are the calls of the source.
# Tests used:
# Test in all cases: NCI-60 one-dose screen, 48 h (100 = growth as untreated, 0 = no growth, -100 = all killed)
# HCT-15 colon = test system: HCT-15 colon
# HT29 colon = test system: HT29 colon
# SNB-75 CNS = test system: SNB-75 CNS
# SNB-19 CNS = test system: SNB-19 CNS
# U251 CNS = test system: U251 CNS
# PC-3 prostate = test system: PC-3 prostate
# SK-MEL-5 melanoma = test system: SK-MEL-5 melanoma
# UACC-62 melanoma = test system: UACC-62 melanoma
# LOX IMVI melanoma = test system: LOX IMVI melanoma
# SK-MEL-28 melanoma = test system: SK-MEL-28 melanoma
# SK-MEL-2 melanoma = test system: SK-MEL-2 melanoma
# EKVX NSCLC = test system: EKVX NSCLC
# SN12C renal = settings: 10 µM unless noted
# UO-31 renal = test system: UO-31 renal
# TK-10 renal = test system: TK-10 renal
# ACHN renal = test system: ACHN renal
# CAKI-1 renal = settings: 10 µM unless noted
# A498 renal = test system: A498 renal
# HL-60(TB) leukemia = settings: 10 µM unless noted
# CCRF-CEM leukemia = test system: CCRF-CEM leukemia
smiles,measurement,setting,value
CCCCn1c(=O)c(C(=O)NCc2ccccc2Cl)c(O)c2ccccc21,growth,HCT-15 colon; 10 µM unless noted,48.6%
same,growth,HT29 colon; 10 µM unless noted,75.5%
same,growth,SNB-75 CNS; 10 µM unless noted,98.4%
same,growth,SNB-19 CNS; 10 µM unless noted,82.6%
same,growth,U251 CNS; 10 µM unless noted,68.2%
same,growth,PC-3 prostate; 10 µM unless noted,34.1%
same,growth,SK-MEL-5 melanoma; 10 µM unless noted,72.7%
same,growth,UACC-62 melanoma; 10 µM unless noted,88.5%
same,growth,LOX IMVI melanoma; 10 µM unless noted,55.4%
same,growth,SK-MEL-28 melanoma; 10 µM unless noted,103%
same,growth,SK-MEL-2 melanoma; 10 µM unless noted,94.3%
same,growth,EKVX NSCLC; 10 µM unless noted,56.5%
same,growth,SN12C renal,76.7%
same,growth,UO-31 renal; 10 µM unless noted,73.4%
same,growth,TK-10 renal; 10 µM unless noted,84.3%
same,growth,ACHN renal; 10 µM unless noted,81.3%
same,growth,CAKI-1 renal,79.6%
same,growth,A498 renal; 10 µM unless noted,71.2%
same,growth,HL-60(TB) leukemia,60.7%
same,growth,CCRF-CEM leukemia; 10 µM unless noted,43.7%
CC(=O)OCC1OC([S-])C(OC(C)=O)C(OC(C)=O)C1OC(C)=O.[Au+].c1ccc(CN2[CH-]N(Cc3ccccc3)C(c3ccccc3)=C2c2ccccc2)cc1,growth,HCT-15 colon; 4.75 µM,-57.5% (active)
same,growth,HCT-15 colon; 10 µM,-79.8% (active)
same,growth,HT29 colon; 4.75 µM,0.406% (active)
same,growth,HT29 colon; 10 µM,16.4%
same,growth,SNB-75 CNS; 4.75 µM,26.1%
same,growth,SNB-75 CNS; 10 µM,3.87% (active)
same,growth,SNB-19 CNS; 4.75 µM,-49.9% (active)
same,growth,SNB-19 CNS; 10 µM,-80.3% (active)
same,growth,U251 CNS; 4.75 µM,-72.4% (active)
same,growth,U251 CNS; 10 µM,-84% (active)
same,growth,PC-3 prostate; 4.75 µM,4.86% (active)
same,growth,PC-3 prostate; 10 µM,9.73% (active)
same,growth,SK-MEL-5 melanoma; 4.75 µM,-50.5% (active)
same,growth,SK-MEL-5 melanoma; 10 µM,16.8%
same,growth,UACC-62 melanoma; 4.75 µM,-18.6% (active)
same,growth,UACC-62 melanoma; 10 µM,3.54% (active)
same,growth,LOX IMVI melanoma; 4.75 µM,-82.1% (active)
same,growth,LOX IMVI melanoma; 10 µM,-86.2% (active)
same,growth,SK-MEL-28 melanoma; 4.75 µM,10%
same,growth,SK-MEL-28 melanoma; 10 µM,20.2%
same,growth,SK-MEL-2 melanoma; 4.75 µM,-22.7% (active)
same,growth,SK-MEL-2 melanoma; 10 µM,-30.8% (active)
same,growth,EKVX NSCLC; 4.75 µM,8.29% (active)
same,growth,EKVX NSCLC; 10 µM,-13.6% (active)
same,growth,UO-31 renal; 4.75 µM,3.56% (active)
same,growth,UO-31 renal; 10 µM,-70.5% (active)
same,growth,TK-10 renal; 4.75 µM,5.22% (active)
same,growth,TK-10 renal; 10 µM,-41.6% (active)
same,growth,ACHN renal; 4.75 µM,-18.5% (active)
same,growth,ACHN renal; 10 µM,-39.3% (active)
same,growth,A498 renal; 4.75 µM,-14.7% (active)
same,growth,A498 renal; 10 µM,50.4%
same,growth,HL-60(TB) leukemia,-43.5% [4.75 µM] (active)
same,growth,CCRF-CEM leukemia; 4.75 µM,-21% (active)
same,growth,CCRF-CEM leukemia; 10 µM,17.4%
CCCC(C)SP(=S)(SC(C)CCC)SC(C)CCC (centres undefined),growth,HCT-15 colon; 10 µM unless noted,103%
same,growth,HT29 colon; 10 µM unless noted,100%
same,growth,SNB-75 CNS; 10 µM unless noted,106%
same,growth,SNB-19 CNS; 10 µM unless noted,108%
same,growth,U251 CNS; 10 µM unless noted,103%
same,growth,PC-3 prostate; 10 µM unless noted,99.8%
same,growth,SK-MEL-5 melanoma; 10 µM unless noted,91.9%
same,growth,UACC-62 melanoma; 10 µM unless noted,101%
same,growth,LOX IMVI melanoma; 10 µM unless noted,93.6%
same,growth,SK-MEL-28 melanoma; 10 µM unless noted,107%
same,growth,SK-MEL-2 melanoma; 10 µM unless noted,107%
same,growth,EKVX NSCLC; 10 µM unless noted,96.7%
same,growth,SN12C renal,108%
same,growth,UO-31 renal; 10 µM unless noted,93%
same,growth,TK-10 renal; 10 µM unless noted,104%
same,growth,ACHN renal; 10 µM unless noted,113%
same,growth,CAKI-1 renal,104%
same,growth,A498 renal; 10 µM unless noted,113%
same,growth,HL-60(TB) leukemia,106%
same,growth,CCRF-CEM leukemia; 10 µM unless noted,103%
N[C@@H](CCC(=O)CCl)C(=O)O,growth,HCT-15 colon; 10 µM unless noted,93.7% [20 µM]
same,growth,HT29 colon; 10 µM unless noted,94.2% [20 µM]
same,growth,SNB-75 CNS; 10 µM unless noted,66.9% [20 µM]
same,growth,SNB-19 CNS; 10 µM unless noted,93.4% [20 µM]
same,growth,U251 CNS; 10 µM unless noted,96.5% [20 µM]
same,growth,PC-3 prostate; 10 µM unless noted,100% [20 µM]
same,growth,SK-MEL-5 melanoma; 10 µM unless noted,101% [20 µM]
same,growth,UACC-62 melanoma; 10 µM unless noted,92.1% [20 µM]
same,growth,LOX IMVI melanoma; 10 µM unless noted,96.7% [20 µM]
same,growth,SK-MEL-28 melanoma; 10 µM unless noted,103% [20 µM]
same,growth,SK-MEL-2 melanoma; 10 µM unless noted,87.6% [20 µM]
same,growth,EKVX NSCLC; 10 µM unless noted,101% [20 µM]
same,growth,SN12C renal,89% [20 µM]
same,growth,UO-31 renal; 10 µM unless noted,91% [20 µM]
same,growth,TK-10 renal; 10 µM unless noted,101% [20 µM]
same,growth,ACHN renal; 10 µM unless noted,97.9% [20 µM]
same,growth,CAKI-1 renal,97% [20 µM]
same,growth,A498 renal; 10 µM unless noted,110% [20 µM]
same,growth,HL-60(TB) leukemia,101% [20 µM]
same,growth,CCRF-CEM leukemia; 10 µM unless noted,97.6% [20 µM]
ClC1OC(Cl)(Cl)C(Cl)(Cl)OC1(Cl)Cl (centres undefined),growth,HCT-15 colon; 10 µM unless noted,106%
same,growth,HT29 colon; 10 µM unless noted,103%
same,growth,SNB-75 CNS; 10 µM unless noted,88.3%
same,growth,SNB-19 CNS; 10 µM unless noted,112%
same,growth,U251 CNS; 10 µM unless noted,103%
same,growth,PC-3 prostate; 10 µM unless noted,104%
same,growth,SK-MEL-5 melanoma; 10 µM unless noted,100%
same,growth,UACC-62 melanoma; 10 µM unless noted,104%
same,growth,LOX IMVI melanoma; 10 µM unless noted,108%
same,growth,SK-MEL-28 melanoma; 10 µM unless noted,106%
same,growth,SK-MEL-2 melanoma; 10 µM unless noted,113%
same,growth,EKVX NSCLC; 10 µM unless noted,100%
same,growth,SN12C renal,95.1%
same,growth,UO-31 renal; 10 µM unless noted,81.4%
same,growth,TK-10 renal; 10 µM unless noted,107%
same,growth,ACHN renal; 10 µM unless noted,99.7%
same,growth,CAKI-1 renal,99%
same,growth,A498 renal; 10 µM unless noted,131%
same,growth,HL-60(TB) leukemia,125%
O=C(O)C(F)F,growth,HCT-15 colon; 10 µM unless noted,106%
same,growth,HT29 colon; 10 µM unless noted,100%
same,growth,SNB-75 CNS; 10 µM unless noted,113%
same,growth,SNB-19 CNS; 10 µM unless noted,111%
same,growth,U251 CNS; 10 µM unless noted,108%
same,growth,PC-3 prostate; 10 µM unless noted,105%
same,growth,SK-MEL-5 melanoma; 10 µM unless noted,99.7%
same,growth,UACC-62 melanoma; 10 µM unless noted,102%
same,growth,LOX IMVI melanoma; 10 µM unless noted,99%
same,growth,SK-MEL-28 melanoma; 10 µM unless noted,116%
same,growth,SK-MEL-2 melanoma; 10 µM unless noted,120%
same,growth,EKVX NSCLC; 10 µM unless noted,101%
same,growth,SN12C renal,104%
same,growth,UO-31 renal; 10 µM unless noted,94.9%
same,growth,TK-10 renal; 10 µM unless noted,97.7%
same,growth,ACHN renal; 10 µM unless noted,116%
same,growth,CAKI-1 renal,102%
same,growth,A498 renal; 10 µM unless noted,84.4%
same,growth,HL-60(TB) leukemia,96%
same,growth,CCRF-CEM leukemia; 10 µM unless noted,110%
